Molecules are shown by their SMILES. Values without a mark were called inactive. Calls of active or inactive are those of the source.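 The calls were made as follows: active = viability at or under a set limit in both replicates, limit being median viability minus 3 SD (cut at about 48% in these data, passing the limit was not always enough); inconclusive = at or under the limit in just one replicate; inactive = at or above the limit in both replicates.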

A short description of the assay: growth inhibitors of H69AR lung tumor, primary screen, human, duplicate replicates (AID 580).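 Also: 100% = mean luminescence of untreated wells and 0% = no signal.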 To be noted: H69AR lung tumor cells viability, ATP luminescence, 72 h; at 10 µM; stronger effect = lower value.
One may read the viability as a read-out of living cells in per cent, often relative to untreated cells. For `Cc1cc(C)cc(-n2ccnc2SCC(=O)Nc2ccc3c(c2)OCCO3)c1`, the viability is 99.3%. Regarding `CC(C)CNC(=O)c1ccccc1NC(=O)CN(c1ccc2c(c1)OCCO2)S(C)(=O)=O`, the viability was 92.3%. Take `N#Cc1cnn(Cc2ccc(Cl)cc2)c1N`: the viability was 95.4%. With `Cc1cc(C)c2cc(CN(CC3CCCO3)C(=O)NC3CCCCC3)c(=O)[nH]c2c1` (configuration not stated), the viability is 73.4%. With `Cc1cc2c(cc(C(=O)OCC(=O)NCc3cccs3)n2C(C)C)o1`, the viability is 21.7% (active).

`CCCOc1ccccc1NC(=O)c1ccc(N)cc1`: the viability was 98.2%. Take `COC(=O)/C=c1\sc2ncnn2c1=O`: the viability is 78.7%.

Take `COc1cccc(CN=CC2=C(O)CC(C)(C)CC2=O)c1OC`: the viability was 100%. Turning to `CC(=O)Nc1ccc(NC(=O)C(C)Oc2ccccc2F)cc1` (configuration not stated), the viability is 103%. As to `Cc1nnc(NC(=O)CSc2nnc(-c3ccc(S(=O)(=O)N4CCCC4)cc3)n2C)s1`, the viability is 99%. Regarding `CCn1ncc(C2=NOC(C(=O)Nc3ccc4c(c3)OCO4)C2)c1C` (configuration not stated), the viability was 94.8%. `COC(=O)C1=CN(C)C=C(C(=O)OC)C1c1ccc(O)c(OC)c1`: the viability is 100%. Take `COc1ccccc1-c1nc(SCc2ccccn2)n[nH]1`: the viability is 97.2%.

For the compound `CCOC(=O)Cn1c(CN2CCOCC2)nc2c1c(=O)[nH]c(=O)n2C`, the viability was 99.7%. To `O=C(O)c1ccc2noc(-c3ccccc3)c2c1` belongs 97.8%; to `O=S(CC(O)COCc1ccc(Cl)cc1)c1ccccn1` (configuration not stated), 93%.

For `CCn1c(CCNC(=O)c2cccs2)nnc1SCC(=O)c1ccc(OC)cc1`, the viability is 97.4%.

The values are drawn from PubChem BioAssay.
